A word on the Kd: it is the constant that tells how readily two partners part at equilibrium. A low value points to tighter binding.

For one assay, the system named is AAK1. The conditions noted are these: concentration: 1 μM, replicates: in singlicate; n = 1.
The next assay has as its system ABL1-nonphosphorylated. Particulars: concentration: 1 μM, replicates: in singlicate, n = 1.
The test system of the next assay is ABL1-phosphorylated. Particulars: concentration: 1 μM, replicates: in singlicate, n = 1.
Another assay deals with ABL2. Particulars: concentration: 1 μM, replicates: in singlicate, n = 1.
Another assay concerns ACVR1B. Particulars: concentration: 1 μM, replicates: in singlicate; n = 1.
A further assay relates to ACVR1. The conditions noted are these: concentration: 1 μM, replicates: in singlicate; n = 1.
A further assay relates to ACVR2A. Particulars: concentration: 1 μM, replicates: in singlicate; n = 1.
The next assay has as its system ACVR2B. The conditions noted are these: concentration: 1 μM, replicates: in singlicate; n = 1.
The test system of a further assay is ACVRL1. The conditions noted are these: concentration: 1 μM, replicates: in singlicate; n = 1.
The next assay has as its system T1, ADCK3.
T1 construct: gene CABC1
Particulars: concentration: 1 μM, replicates: in singlicate, n = 1.

In the next assay the test system is ADCK4. The conditions noted are these: concentration: 1 μM, replicates: in singlicate, n = 1.
In a further assay the test system is AKT1. Particulars: concentration: 1 μM, replicates: in singlicate; n = 1.
For the next assay, the system named is AKT2. Particulars: concentration: 1 μM, replicates: in singlicate, n = 1.
A further assay deals with T2, YANK1.
T2 construct: gene STK32A

A further assay relates to T3, YSK4.
T3 construct: gene MAP3K19

Another assay deals with T4, p38-alpha.
T4 construct: gene MAPK14

The structures appear in SMILES notation. “And” between values parts separate entries of the source, which are not always exact repeats. Equal values may be shown once. Read-outs that look alike come from different tables or passages of the source.
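Wherever %Inh is given: KINOMEscan kinase panel screen.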
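Wherever Kd is given: kd values determined as follow-up on hits from a single-replicate KINOMEscan panel screen.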

Regarding `Cn1cc(-c2ccc3c(c2)CCN3C(=O)Cc2cccc(C(F)(F)F)c2)c2c(N)ncnc21` [GSK2606414], the “%Inh” value turned out to be 0% in the assay on AAK1; 0% in the assay with ABL1-nonphosphorylated; 0% in the assay on ABL1-phosphorylated; 11% with ABL2; 0% in the assay with ACVR1B; 0% in the assay on ACVR1. In addition, the “%Inh” value in the assay with ACVR2A was 0%; in the assay on ACVR2B it was 1%; in the assay on ACVRL1, 4%; in the assay on ADCK3, 6%; in the assay on ADCK4, 0%; in the assay on AKT1, 0%. The “%Inh” value in the assay on AKT2 came out at 18%.
`FC(F)(F)c1ccc(-c2cc(-c3c[nH]nc3-c3ccccn3)ccn2)cc1` [GW599550] had an equilibrium dissociation constant (Kd) in the assay on YANK1 greater than 10000 nM. Besides, the “%Inh” value in the assay with AAK1 stood at 24%; in the assay with ABL1-nonphosphorylated, 17%; in the assay with ABL1-phosphorylated, 21%; with ABL2 it was 16%; in the assay with ACVR1B, 46%; with ACVR1, 16%. Also, the “%Inh” value in the assay on ACVR2A is given as 0%; in the assay with ACVR2B, 34%; with ACVRL1, 0%; in the assay on ADCK3, 9%; with ADCK4 it was 37%; in the assay on AKT1 it was 0%. Besides, the “%Inh” value in the assay on AKT2 is given as 0%.
Take `COc1ccc(-c2nc3n(c2-c2ccncc2)CCC3)cc1` [SKF-104493]: the Kd was greater than 10000 nM in the assay with YSK4; 220 nM and 130 nM in the assay with p38-alpha. The “%Inh” value with AAK1 was 0%; with ABL1-nonphosphorylated (1 µM) it was 51% and 2%; in the assay with ABL1-phosphorylated (1 µM), 20% and 0%; with ABL2 (1 µM), 5% and 0%; in the assay with ACVR1B, 19%; in the assay on ACVR1 it was 0%. The “%Inh” value with ACVR2A is 0%; with ACVR2B, 0%; with ACVRL1 it was 0%; with ADCK3 (1 µM), 0% and 6%; with ADCK4 (1 µM) it was 12% and 6%; with AKT1 it was 0%. Besides, the “%Inh” value in the assay with AKT2 (1 µM) was 0% and 3%.
`Cn1ccc2ncnc(Nc3ccc(Oc4cccc(Cl)c4)c(Cl)c3)c21`: the “%Inh” value with AAK1 is 27%; with ABL1-nonphosphorylated, 45%; in the assay with ABL1-phosphorylated, 15%; in the assay with ABL2 it was 16%; in the assay on ACVR1B it was 28%; in the assay with ACVR1, 0%. For the same compound, the “%Inh” value amounted to 0% in the assay on ACVR2A; 17% in the assay on ACVR2B; 0% in the assay with ACVRL1; 1% with ADCK3; 0% in the assay with ADCK4; 22% in the assay with AKT1. Also, the “%Inh” value in the assay with AKT2 turned out to be 7%.
In the case of `N#Cc1ccc(Oc2ccc(Nc3ncnc4cc[nH]c34)cc2Cl)cc1`, the “%Inh” value with AAK1 amounted to 14%; with ABL1-nonphosphorylated, 51%; in the assay on ABL1-phosphorylated it was 6%; in the assay with ABL2 it was 12%; in the assay with ACVR1B it was 15%; in the assay on ACVR1, 1%. The “%Inh” value in the assay with ACVR2A is given as 27%; in the assay with ACVR2B, 25%; with ACVRL1, 6%; with ADCK3 it was 13%; with ADCK4, 8%; with AKT1, 0%. The “%Inh” value in the assay with AKT2 was found to be 0%.
Consider `O=C(Nc1n[nH]c2nc(-c3ccco3)c(Br)cc12)c1ccc(CN2CCCC2)cc1.O=C(O)[C@H](O)[C@@H](O)C(=O)O` [SB-742352], for which the “%Inh” value with AAK1 worked out at 0%; with ABL1-nonphosphorylated it was 63%; in the assay on ABL1-phosphorylated, 36%; with ABL2, 0%; in the assay with ACVR1B, 0%; with ACVR1 it was 24%. In addition, the “%Inh” value in the assay on ACVR2A, with ACVR2B, with ACVRL1, in the assay with ADCK3, with ADCK4 and with AKT1 was 0% throughout. For the same compound, the “%Inh” value in the assay on AKT2 is on record as 0%.
Consider `Nc1nc(-c2ccccn2)c(-c2ccnc3ccccc23)s1` [GW548057], for which the Kd with WNK4 was greater than 10000 nM. In addition, the “%Inh” value is on record as 1% in the assay with AAK1; 28% in the assay on ABL1-nonphosphorylated; 26% with ABL1-phosphorylated; 14% in the assay with ABL2; 59% in the assay on ACVR1B; 18% with ACVR1. Further, the “%Inh” value is 0% in the assay on ACVR2A; 56% with ACVR2B; 0% with ACVRL1; 9% with ADCK3; 44% in the assay on ADCK4; 0% in the assay with AKT1. The “%Inh” value in the assay on AKT2 was found to be 0%.
As to `c1ccc(-c2ccc3c(-c4ccnc(Nc5ccc6c(c5)OCCO6)n4)cnn3n2)cc1` [GW818941], the “%Inh” value with AAK1 was 0%; in the assay with ABL1-nonphosphorylated, 0%; in the assay with ABL1-phosphorylated, 0%; in the assay with ABL2 it was 12%; in the assay with ACVR1B it was 0%; in the assay on ACVR1, 24%. The “%Inh” value with ACVR2A was found to be 32%; in the assay on ACVR2B, 11%; in the assay on ACVRL1, 13%; with ADCK3, 0%; in the assay with ADCK4, 9%; in the assay on AKT1, 0%. Also, the “%Inh” value with AKT2 worked out at 10%.
As for `COC(=O)c1cccc(NC(=O)NCCNc2ccnc(Nc3ccc(F)cc3)n2)c1` [GSK1379883], the “%Inh” value with AAK1 was 3%; with ABL1-nonphosphorylated it was 0%; in the assay on ABL1-phosphorylated, 0%; in the assay with ABL2, 1%; in the assay on ACVR1B, 0%; in the assay with ACVR1 it was 6%. Besides, the “%Inh” value turned out to be 0% in the assay with ACVR2A; 0% in the assay with ACVR2B; 0% in the assay on ACVRL1; 15% in the assay with ADCK3; 48% with ADCK4; 0% in the assay with AKT1. The “%Inh” value in the assay with AKT2 came to 0%.
`Cl.Cn1ccc(-c2cccc(Nc3ccnc4cc(-c5nccs5)ccc34)c2)n1` [GW525701]: the “%Inh” value in the assay on AAK1 is given as 50%; with ABL1-nonphosphorylated it was 0%; with ABL1-phosphorylated, 1%; with ABL2, 10%; in the assay with ACVR1B, 0%; with ACVR1 it was 3%. For the same compound, the “%Inh” value with ACVR2A stood at 0%; in the assay with ACVR2B, 0%; in the assay with ACVRL1 it was 0%; in the assay with ADCK3, 6%; in the assay on ADCK4, 55%; in the assay with AKT1, 0%. In the assay on AKT2, the “%Inh” value turned out to be 7%.
Turning to `CCc1nc(-c2cccc(N(C)S(=O)(=O)c3ccccc3)c2)c(-c2ccnc(Nc3ccc(N4CCN(C(C)=O)CC4)nc3)n2)s1` [GSK1645895], in the assay with ZAK, the Kd came to 220 nM. The “%Inh” value with AAK1 is 26%; in the assay on ABL1-nonphosphorylated, 28%; in the assay with ABL1-phosphorylated, 7%; with ABL2, 23%; in the assay on ACVR1B it was 0%; in the assay with ACVR1, 0%. For the same compound, the “%Inh” value in the assay on ACVR2A was 0%; in the assay on ACVR2B, 0%; in the assay on ACVRL1 it was 0%; in the assay with ADCK3, 16%; in the assay on ADCK4, 19%; with AKT1, 0%. Also, in the assay with AKT2, the “%Inh” value is 0%.
Compound `COc1ccc(NC(=O)c2ccc(-c3cc(-c4nnc(C)o4)ccc3C)cc2)cc1` [GW595885] showed a Kd in the assay on p38-alpha of 180 nM. Further, the “%Inh” value in the assay on AAK1 was 0%; with ABL1-nonphosphorylated it was 0%; in the assay with ABL1-phosphorylated it was 0%; in the assay with ABL2, 16%; in the assay with ACVR1B, 0%; in the assay with ACVR1, 0%. Further, the “%Inh” value in the assay on ACVR2A was 0%; in the assay with ACVR2B, 5%; with ACVRL1, 0%; in the assay with ADCK3, 0%; in the assay on ADCK4, 28%; in the assay with AKT1, 0%. In the assay with AKT2, the “%Inh” value came out at 0%.
With `COc1ccc(Nc2nccc(N3CCC(NC(=O)c4cccc(NC(C)=O)c4)C3)n2)cc1` (stereo not shown) [GSK1379732], in the assay on WNK4, the Kd is greater than 10000 nM. In addition, the “%Inh” value with AAK1 came to 17%; in the assay with ABL1-nonphosphorylated, 0%; in the assay on ABL1-phosphorylated, 0%; in the assay with ABL2, 0%; in the assay with ACVR1B, 0%; with ACVR1, 6%. In addition, the “%Inh” value in the assay on ACVR2A amounted to 0%; in the assay with ACVR2B, 0%; in the assay with ACVRL1, 2%; with ADCK3, 8%; with ADCK4 it was 36%; in the assay on AKT1 it was 0%. For the same compound, the “%Inh” value with AKT2 is given as 14%.
On to `CN1CCC(n2cnc(-c3ccc(F)cc3)c2-c2ccnc(NC3CCNCC3)n2)CC1` [SB-229482], for which binding in the assay with p38-alpha was put at a Kd of 220 nM. The “%Inh” value was found to be 7% in the assay with AAK1; 44% with ABL1-nonphosphorylated; 0% in the assay on ABL1-phosphorylated; 0% in the assay with ABL2; 0% in the assay with ACVR1B; 0% in the assay with ACVR1. For the same compound, the “%Inh” value with ACVR2A was found to be 0%; in the assay with ACVR2B, 0%; in the assay with ACVRL1, 7%; with ADCK3, 9%; in the assay on ADCK4, 5%; with AKT1 it was 0%. The “%Inh” value with AKT2 was 0%.
